A selection: hits, their analogues and other compounds. The true share with any hit is near 4.1%.
tim10-1 inh: tim10-1 yeast growth inhibition | S. cerevisiae tim10-1 ts strain growth, BacTiter-Glo, 24 h | inhibition, % at 20 µM | 330,000 tested, 2.2% active | AID 463190;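 active means inhibition of at least 40%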;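 further: mutant grown at 25 °C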
NALP3 yeast inh: inhibitors of NALP3 inflammasome in yeast; Yeast reconstituted NLRP3/ASC/caspase-1, beta-gal luminescence, 24 h; inhibition, % at 10 µM; 330,000 tested, 0.39% active; AID 2825;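 active means inhibition of 50% or more; inactive means inhibition below 50%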
PfHsp90 yeast 2: growth inhibition of yeast expressing Plasmodium Hsp90; S. cerevisiae expressing PfHsp90, BacTiter-Glo ATP, 48 h; yeast lacking PDR1 and PDR3 efflux regulators; inhibition, % at 9.4 µM; 310,000 tested, 0.32% active;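 active means every replicate shows inhibition above about 80%, whatever the replicate mean, limit read from the data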
tim23-1 inh: tim23-1 yeast growth inhibition; S. cerevisiae tim23-1 growth, BacTiter-Glo luminescence, 24 h; inhibition, % at 20 µM; 330,000 tested, 1.3% active;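 active means growth inhibition of the mutant yeast at or above 50%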;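 further: temperature-sensitive mutant grown at 25 °C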
NALP1 inh: inhibitors of NALP1 inflammasome in yeast | AID 2071 | inhibition, % at 10 µM | S. cerevisiae NALP1/ASC/caspase-1 growth, X-gal OD620, 72 h | 280,000 tested, 0.61% active; in the data active means inhibition mostly above about 24%, no sharp cut-off; inactive means mostly below about 32%
TIM10 inh: growth inhibitors of TIM10 yeast strain | AID 463195 | 330,000 tested, 1.4% active | inhibition, % at 10 µM | S. cerevisiae TIM10 strain growth, BacTiter-Glo luminescence, 24 h;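 active means inhibition of 40% or more at the single tested concentration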;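 further: wild-type TIM10 isogenic control strain grown at permissive 25 °C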
Large screens that a line does not name were inactive.

Cc1ccc(/C=N/Nc2ccnc3cc(Cl)ccc23)c(C)c1	NALP1 inh 60
CCc1cc(-c2[nH]ncc2-c2ccc(OC)cc2)c(O)cc1O	none
Cc1ccc(OCC(=O)NCCCNC(=O)c2ccncc2)cc1	none
CC1=CC(C)(C)N(C(=O)CCl)c2ccccc21	NALP1 inh 28
Cc1ccc(S(=O)(=O)N2CCN(CC(=O)Nc3ccc(N4CCOCC4)cc3)CC2)cc1C	none
Cc1ccc(OCCN2CCN(CC(O)Cn3c4ccccc4c4ccccc43)CC2)cc1 (stereo not drawn)	NALP1 inh 76 (no result: PfHsp90 yeast 2)
CC1CCC2(CC1)NC(=O)N(CC(=O)NC(C)c1ccc(F)c(F)c1)C2=O (stereo not drawn)	none (no result: NALP1 inh)
Cc1ccc(Nc2cc(C)nc(NCc3ccccc3)n2)cc1	NALP1 inh 51
CCc1cc2cc3c(cc2nc1SCC(=O)N1CCN(C(=O)c2ccco2)CC1)OCO3	none
COc1cc(/C=C/CN2CCC(CO)(CC3CCCCO3)CC2)ccc1O (stereo not drawn)	none
CCC(C)[C@H](N)c1nnc(SCC(=O)Nc2ccc(C)cc2C)o1 (stereo partly drawn)	none
CN(CC(=O)Nc1ccccc1Cl)C(=O)COC(=O)c1cccs1	none (no result: NALP1 inh)
COCCNc1nc(-c2ccc(OC)cc2)c(-c2ccc(OC)cc2)s1	NALP1 inh 35
CN1CCN(c2ccc(Cl)cc2NC(=O)C2COc3ccccc3O2)CC1 (stereo not drawn)	NALP1 inh 32
O=c1c2cc(N3CCOCC3)ccc2[nH]c(=S)n1Cc1ccc(Cl)cc1	none
CCCn1c(Nc2nc3ccccc3n2C)nc2ccccc21	NALP1 inh 30
CC1CCCCC1NC(=O)CN1C(=O)NC(C)(c2cc(F)ccc2F)C1=O (stereo not drawn)	none (no result: NALP1 inh)
O=C1/C(=C/c2ccco2)CCc2ccccc21	none
CC(C)c1onc(C(=O)N(C)Cc2ccccc2)c1[N+](=O)[O-]	NALP1 inh 53
Cc1ccc(-n2nnnc2C(Cl)c2nnnn2-c2ccc(C)cc2)cc1	PfHsp90 yeast 2 110 (no result: tim10-1 inh, NALP3 yeast inh, tim23-1 inh, TIM10 inh)
CCc1ccccc1NC(=O)CSc1ccsc1[N+](=O)[O-]	none
O=[N+]([O-])c1ccc(-c2ccn[nH]2)o1	NALP1 inh 67
CCOC(=O)c1c(NC(=O)CN2CCOCC2)sc2c1CC(C)(C)OC2	none (no result: PfHsp90 yeast 2)
CCCCCCCCC[n+]1cccc2c3ccccc3ccc21	none
OCC1(CC2CCCCO2)CCN(C/C=C/c2ccccc2)CC1 (stereo not drawn)	NALP1 inh 39
CC(OC(=O)CNC(=O)C1CCCCC1)C(=O)NCc1ccccc1 (stereo not drawn)	none (no result: NALP1 inh)
CCC(=O)Nc1ccc(N2CCCCC2)cc1	NALP1 inh 40
O=C(/C=C1\C(=O)Nc2ccccc21)/C=C1\C(=O)Nc2ccccc21	none (no result: tim10-1 inh, NALP3 yeast inh, tim23-1 inh, TIM10 inh)
CC(=O)c1c(O)c2ccccc2n(C(C)C)c1=O	NALP1 inh 31
C[C@@H]1O[C@@H](O[C@H]2[C@H](Oc3cc(O)c4c(c3)OC(c3ccc(O)cc3)CC4=O)O[C@H](CO)[C@@H](O)[C@@H]2O)[C@H](O)[C@H](O)[C@H]1O (stereo partly drawn)	none (no result: NALP1 inh)
Cc1nc(Nc2cccc(Cl)c2)c2oc3ccccc3c2n1	none
CC(C)CC1Nc2ncnc(N3CCOCC3)c2N(Cc2ccc(Br)cc2)C1=O (stereo not drawn)	none (no result: NALP1 inh)
CCCC(=O)NC1=C(Cl)C(=O)c2ccccc2C1=O	PfHsp90 yeast 2 146 (no result: tim10-1 inh, NALP3 yeast inh, tim23-1 inh, NALP1 inh, TIM10 inh)
N=c1c2c(-c3ccccc3)c(-c3ccccc3)n(Cc3ccco3)c2ncn1CCCn1ccnc1	none (no result: tim10-1 inh, NALP3 yeast inh, tim23-1 inh, TIM10 inh)
CC(C)(Cl)C1Cc2cc3ccc(=O)oc3cc2O1 (stereo not drawn)	NALP1 inh 24
Cc1ccccc1C(=O)NCC(=O)OCCCOC(=O)CNC(=O)c1ccccc1C	none (no result: NALP1 inh)
COc1ccc(C(=O)CSc2nc3ccccc3n2CC(=O)c2ccccc2)cc1	none
Cc1ccccc1/C=N/Nc1ccnc2cc(Cl)ccc12	NALP1 inh 51 (no result: tim10-1 inh, NALP3 yeast inh, tim23-1 inh, TIM10 inh)
Cc1ccc2nc(N(CCN(C)C)C(=O)/C=C/c3cccs3)sc2c1	NALP1 inh 56
COc1cc(NC(=O)c2ccc(S(=O)(=O)N(C)c3ccccc3OC)cc2)cc(OC)c1	none (no result: NALP1 inh)
CC(=O)C1=C(C)OC(N)=C(C#N)C1c1cccc2ccccc12 (stereo not drawn)	none
COC(=O)c1ccc(NC(=O)Cc2ccc(C)cc2)cc1	NALP1 inh 35
O=C(O)c1ccc2c(=O)n3c(nc2c1)/C(=C/c1ccccc1Br)CC3	none
